# Experimental data from PubChem BioAssay (EPA / NIEHS).
# Several values for one entry are separate records, joined by “and”; a condition that tells them apart may be missing. Equal values may be shown once. Inconclusive results are not listed. Activity calls are given as the source filed them. The calls were made as follows: active = hit-call score of the fitted dose curve at least 0.9, where 1 is the maximum; inconclusive = response in the unintended direction; inactive = score below 0.9.
# Assays:
# [1] = target: human Opioid Receptor Delta 1 (Opiate D1), OPRD1 (gene 4985) (UniProt P41143); experiment: NVS_GPCR_hOpiate_D1: NovaScreen (NVS) G Protein-Coupled Receptor Assay for human Opioid Receptor Delta 1 (Opiate D1) (AID 2283280)
# Chain of human Opioid Receptor Delta 1 (Opiate D1), OPRD1 (gene 4985) (P41143 whole entry, looked up): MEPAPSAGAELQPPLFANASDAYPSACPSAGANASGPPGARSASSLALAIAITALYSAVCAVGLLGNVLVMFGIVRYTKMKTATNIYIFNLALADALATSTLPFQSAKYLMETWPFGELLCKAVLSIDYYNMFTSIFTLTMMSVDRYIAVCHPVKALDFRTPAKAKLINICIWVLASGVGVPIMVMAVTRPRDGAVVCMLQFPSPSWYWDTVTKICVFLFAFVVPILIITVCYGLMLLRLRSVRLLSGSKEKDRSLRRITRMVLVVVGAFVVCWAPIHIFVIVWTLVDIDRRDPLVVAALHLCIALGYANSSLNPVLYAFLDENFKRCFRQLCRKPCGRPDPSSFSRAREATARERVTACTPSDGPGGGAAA
# How it was run: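 Radioligand displacement on membranes from CHO cells expressing the receptor, read by filter scintillation counting 1 h after dosing. Duplicate single-point screen at 25 uM, then concentration series for actives; loss of signal versus DMSO.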
# [2] = target: rat Serotonin, 5-Hydroxytryptamine Receptor 1 (5HT1), Non-Selective Binding, Htr1a (gene 24473) (UniProt P19327); experiment: NVS_GPCR_r5HT1_NonSelective: NovaScreen (NVS) G Protein-Coupled Receptor Assay for rat Serotonin, 5-Hydroxytryptamine Receptor 1 (5HT1), Non-Selective Binding (AID 2283286)
# Chain of rat Serotonin, 5-Hydroxytryptamine Receptor 1 (5HT1), Non-Selective Binding, Htr1a (gene 24473) (P19327 whole entry, looked up): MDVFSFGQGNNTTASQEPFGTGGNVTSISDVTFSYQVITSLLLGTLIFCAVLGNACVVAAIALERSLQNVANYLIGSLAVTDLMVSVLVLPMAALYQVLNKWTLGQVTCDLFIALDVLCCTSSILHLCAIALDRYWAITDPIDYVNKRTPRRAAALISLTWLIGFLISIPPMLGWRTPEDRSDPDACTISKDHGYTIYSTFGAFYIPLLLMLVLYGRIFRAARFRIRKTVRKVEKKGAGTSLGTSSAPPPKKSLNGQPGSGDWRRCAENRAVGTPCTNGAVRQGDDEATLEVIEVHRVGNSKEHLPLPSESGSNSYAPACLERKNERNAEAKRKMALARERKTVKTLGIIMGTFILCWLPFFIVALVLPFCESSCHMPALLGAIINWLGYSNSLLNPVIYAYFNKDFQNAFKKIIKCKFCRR
# How it was run: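 Rat cortical membranes, radioligand displacement, 1 h incubation, read by filter scintillation. Primary screen in duplicate at 25 uM. Hits (e.g. ≥30% inhibition) went to concentration-response up to 50 uM, fitted as loss of binding versus DMSO.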
# [3] = tested on: rat Adrenergic, Alpha 1B Receptor (Adra1B), gene 24173; experiment: NVS_GPCR_rAdra1B: NovaScreen (NVS) G Protein-Coupled Receptor Assay for rat Adrenergic, Alpha 1B Receptor (Adra1B) (AID 2283297)
# How it was run: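 Rat liver membranes, radioligand displacement with filter-based scintillation detection, 1 h incubation. Primary screen in duplicate at 25 uM; actives retested in concentration series; activity relative to DMSO.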
# [4] = target: human Neurotensin Receptor (NTS), NTSR1 (gene 4923) (UniProt P30989); experiment: NVS_GPCR_hNTS: NovaScreen (NVS) G Protein-Coupled Receptor Assay for human Neurotensin Receptor (NTS) (AID 2283279)
# Chain of human Neurotensin Receptor (NTS), NTSR1 (gene 4923) (P30989 whole entry, looked up): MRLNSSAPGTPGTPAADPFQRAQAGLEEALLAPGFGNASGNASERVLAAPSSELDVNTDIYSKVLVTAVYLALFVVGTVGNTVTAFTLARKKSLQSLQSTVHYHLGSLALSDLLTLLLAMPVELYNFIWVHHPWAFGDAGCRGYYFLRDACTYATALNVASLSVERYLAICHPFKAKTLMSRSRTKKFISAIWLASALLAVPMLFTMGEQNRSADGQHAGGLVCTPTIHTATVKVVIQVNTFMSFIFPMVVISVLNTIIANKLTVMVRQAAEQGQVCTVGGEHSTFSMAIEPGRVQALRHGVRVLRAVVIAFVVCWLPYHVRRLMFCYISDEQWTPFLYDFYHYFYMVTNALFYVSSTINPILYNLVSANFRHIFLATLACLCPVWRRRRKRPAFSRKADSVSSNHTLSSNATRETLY
# How it was run: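 Radioligand displacement on human NTSR1 protein from CHO cells, cell-free, 1 h, filter-based scintillation counting. Primary screen at 25 uM in duplicate; hits rerun in concentration-response up to 50 uM.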
# [5] = target: human Purinergic Receptor P2Y, P2RY1 (gene 5028) (UniProt P47900); experiment: NVS_GPCR_hPY2: NovaScreen (NVS) G Protein-Coupled Receptor Assay for human Purinergic Receptor P2Y (AID 2283281)
# Chain of human Purinergic Receptor P2Y, P2RY1 (gene 5028) (P47900 whole entry, looked up): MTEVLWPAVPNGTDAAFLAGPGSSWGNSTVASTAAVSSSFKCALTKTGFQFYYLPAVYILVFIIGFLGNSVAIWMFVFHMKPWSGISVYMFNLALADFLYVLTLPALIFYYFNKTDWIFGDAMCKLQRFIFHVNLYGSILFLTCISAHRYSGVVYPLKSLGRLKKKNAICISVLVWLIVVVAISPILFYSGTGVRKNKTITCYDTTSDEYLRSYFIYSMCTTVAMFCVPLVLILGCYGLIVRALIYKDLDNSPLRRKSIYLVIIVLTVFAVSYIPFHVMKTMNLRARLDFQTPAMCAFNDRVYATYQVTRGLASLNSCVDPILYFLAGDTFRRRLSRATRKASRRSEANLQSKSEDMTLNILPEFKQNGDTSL
# How it was run: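 Cell-free radioligand binding using U937-derived protein, 1 h after dosing, filter-based scintillation counting. Screened in duplicate at 25 uM; actives rerun as concentration-response up to 50 uM; loss of signal versus DMSO.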
# [6] = tested on: 5-hydroxytryptamine receptor 2C (pig); experiment: NVS_GPCR_p5HT2C: NovaScreen (NVS) G Protein-Coupled Receptor Assay for pig Serotonin, 5-Hydroxytryptamine Receptor 2C (5HT2C) (AID 2283288)
# How it was run: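 Pig choroid plexus membranes; radioligand competitive binding, filter-based scintillation counting, read 1 h after dosing. Primary screen in duplicate at 25 uM; actives then run as concentration series; loss of signal versus DMSO baseline.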
# [7] = target: human Neurokinin, NK2 Receptor, TACR2 (gene 6865) (UniProt P21452); experiment: NVS_GPCR_hNK2: NovaScreen (NVS) G Protein-Coupled Receptor Assay for human Neurokinin, NK2 Receptor (AID 2283278);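 also: actives reduce bound radioligand signal relative to DMSO baseline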
# Chain of human Neurokinin, NK2 Receptor, TACR2 (gene 6865) (P21452 whole entry, looked up): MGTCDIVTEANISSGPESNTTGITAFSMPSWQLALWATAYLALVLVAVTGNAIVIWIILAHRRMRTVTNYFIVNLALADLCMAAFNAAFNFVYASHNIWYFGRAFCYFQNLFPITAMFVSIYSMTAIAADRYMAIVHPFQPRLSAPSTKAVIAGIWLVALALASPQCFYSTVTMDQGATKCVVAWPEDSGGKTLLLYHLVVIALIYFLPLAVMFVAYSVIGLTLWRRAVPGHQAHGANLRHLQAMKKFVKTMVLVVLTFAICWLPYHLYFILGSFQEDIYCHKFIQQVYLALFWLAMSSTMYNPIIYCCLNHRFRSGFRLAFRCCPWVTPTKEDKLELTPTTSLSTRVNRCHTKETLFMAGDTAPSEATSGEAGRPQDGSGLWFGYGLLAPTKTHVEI
# How it was run: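 Radioligand binding on membranes from CHO cells expressing receptor, filter-based scintillation read 4 h after dosing. Initial duplicate screen at 25 uM, actives in concentration series; loss of signal versus DMSO.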
# [8] = target: human Orphanin, Opioid Related Nociceptin Receptor 1 (ORL1), OPRL1 (gene 4987) (UniProt P41146); experiment: NVS_GPCR_hORL1: NovaScreen (NVS) G Protein-Coupled Receptor Assay for human Orphanin, Opioid Related Nociceptin Receptor 1 (ORL1) (AID 2283283)
# Chain of human Orphanin, Opioid Related Nociceptin Receptor 1 (ORL1), OPRL1 (gene 4987) (P41146 whole entry, looked up): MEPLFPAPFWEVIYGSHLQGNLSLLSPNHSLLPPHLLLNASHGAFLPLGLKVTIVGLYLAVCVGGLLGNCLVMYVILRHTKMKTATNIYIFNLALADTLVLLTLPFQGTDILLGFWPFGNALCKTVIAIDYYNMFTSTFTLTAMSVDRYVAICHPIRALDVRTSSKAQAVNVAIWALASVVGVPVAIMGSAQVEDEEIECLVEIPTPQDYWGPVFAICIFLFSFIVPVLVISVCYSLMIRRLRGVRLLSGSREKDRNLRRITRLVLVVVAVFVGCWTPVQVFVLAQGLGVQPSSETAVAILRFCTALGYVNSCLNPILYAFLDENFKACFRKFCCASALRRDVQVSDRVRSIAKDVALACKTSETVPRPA
# How it was run: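 Filter-based radioligand displacement with receptor extracted from HEK293 cells, read 1 hour after dosing by scintillation counting. Duplicate single-point screen at 25 uM; qualifying chemicals then run in concentration-response to 50 uM, analysed relative to DMSO.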
# [9] = target: mouse Cholecystokinin, CCK1 Receptor (CCKA), Cckar (gene 12425) (UniProt O08786); experiment: NVS_GPCR_mCCKAPeripheral: NovaScreen (NVS) G Protein-Coupled Receptor Assay for mouse Cholecystokinin, CCK1 Receptor (CCKA) (AID 2283285)
# Chain of mouse Cholecystokinin, CCK1 Receptor (CCKA), Cckar (gene 12425) (O08786 whole entry, looked up): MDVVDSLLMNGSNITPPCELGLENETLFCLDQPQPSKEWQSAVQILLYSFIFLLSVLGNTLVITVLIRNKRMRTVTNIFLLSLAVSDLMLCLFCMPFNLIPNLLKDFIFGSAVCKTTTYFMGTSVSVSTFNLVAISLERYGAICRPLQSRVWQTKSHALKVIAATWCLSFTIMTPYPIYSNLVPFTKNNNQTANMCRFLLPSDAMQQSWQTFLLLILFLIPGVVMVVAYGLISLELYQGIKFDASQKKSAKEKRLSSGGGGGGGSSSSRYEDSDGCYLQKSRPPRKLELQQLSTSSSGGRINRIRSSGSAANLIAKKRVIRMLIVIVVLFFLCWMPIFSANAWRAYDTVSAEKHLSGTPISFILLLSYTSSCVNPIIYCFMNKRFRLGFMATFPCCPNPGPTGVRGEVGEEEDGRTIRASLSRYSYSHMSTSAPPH
# How it was run: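 Radioligand competitive displacement on mouse pancreatic membranes, 2 h incubation; filter-based scintillation counting, loss of signal versus DMSO. Single-concentration screen at 25 uM in duplicate, actives retested in concentration-response up to 50 uM.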
# [10] = tested on: rabbit Platelet Activating Factor Receptor (PAF), gene 100354046; experiment: NVS_GPCR_rabPAF: NovaScreen (NVS) G Protein-Coupled Receptor Assay for rabbit Platelet Activating Factor Receptor (PAF) (AID 2283287)
# How it was run: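 Rabbit platelet membrane preparation; radioligand displacement read by filter-based scintillation counting 1 h after dosing, loss of signal versus DMSO. Primary screen in duplicate at 25 uM, actives followed up in concentration series.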
# [11] = target: rat Adrenergic, Alpha 1, Non-selective Receptor (Adra1), Adra1a (gene 29412) (UniProt P43140); experiment: NVS_GPCR_rAdra1_NonSelective: NovaScreen (NVS) G Protein-Coupled Receptor Assay for rat Adrenergic, Alpha 1, Non-selective Receptor (Adra1) (AID 2283289)
# Chain of rat Adrenergic, Alpha 1, Non-selective Receptor (Adra1), Adra1a (gene 29412) (P43140 whole entry, looked up): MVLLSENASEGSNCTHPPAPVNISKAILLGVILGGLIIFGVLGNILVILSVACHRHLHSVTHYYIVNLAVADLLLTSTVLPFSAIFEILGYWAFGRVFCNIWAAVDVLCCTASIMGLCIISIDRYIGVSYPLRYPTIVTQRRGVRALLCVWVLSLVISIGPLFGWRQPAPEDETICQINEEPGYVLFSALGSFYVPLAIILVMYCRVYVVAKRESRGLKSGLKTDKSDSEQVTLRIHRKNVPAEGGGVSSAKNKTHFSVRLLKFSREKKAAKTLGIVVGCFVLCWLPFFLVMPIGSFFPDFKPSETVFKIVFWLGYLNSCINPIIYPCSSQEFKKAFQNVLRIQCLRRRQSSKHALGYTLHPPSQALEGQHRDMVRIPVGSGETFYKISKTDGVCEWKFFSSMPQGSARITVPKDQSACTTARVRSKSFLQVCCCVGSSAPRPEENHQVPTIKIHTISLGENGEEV
# How it was run: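 Rat forebrain membranes; radioligand displacement read by filter-based scintillation counting 1 h after dosing. Primary screen in duplicate at 25 uM; hits (e.g. ≥30% inhibition) rerun as concentration–response to 50 uM max. Fitted versus DMSO.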
# [12] = target: guinea pig Bradykinin Receptor B2 (BK2), BDKRB2 (gene 100135486) (UniProt O70526); experiment: NVS_GPCR_gBK2: NovaScreen (NVS) G Protein-Coupled Receptor Assay for guinea pig Bradykinin Receptor B2 (BK2) (AID 2283292)
# How it was run: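 Radioligand displacement on guinea pig ileum membranes for 1 h, read by filter-based scintillation counting; loss of signal relative to DMSO. Compounds were screened in duplicate at 25 uM, and those passing the threshold were retested in concentration-response up to 50 uM.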
# [13] = target: rat Serotonin, 5-Hydroxytryptamine Receptor (5HT), Non-Selective Binding, Htr1a (gene 24473) (UniProt P19327); experiment: NVS_GPCR_r5HT_NonSelective: NovaScreen (NVS) G Protein-Coupled Receptor Assay for rat Serotonin, 5-Hydroxytryptamine Receptor (5HT), Non-Selective Binding (AID 2283295)
# How it was run: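 Radioligand displacement on rat cortical membranes, 1 h incubation, filter-based scintillation counting. Primary duplicates at 25 uM, actives retested in concentration series; loss of signal fitted against DMSO as baseline.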
# [14] = target: rat Adrenergic, Alpha 1A Receptor (Adra1A), Adra1a (gene 29412) (UniProt P43140); experiment: NVS_GPCR_rAdra1A: NovaScreen (NVS) G Protein-Coupled Receptor Assay for rat Adrenergic, Alpha 1A Receptor (Adra1A) (AID 2283296)
# Chain of rat Adrenergic, Alpha 1A Receptor (Adra1A), Adra1a (gene 29412) (P43140 whole entry, looked up): as above
# How it was run: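 Rat cortical membranes pretreated with chlorethyl clonidine; competitive radioligand displacement, 1 h. Filter-based scintillation counting. Primary screen in duplicate at 25 uM, actives followed in concentration series.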
# [15] = target: human Thromboxane A2 Receptor (TXA2), TBXA2R (gene 6915) (UniProt P21731); experiment: NVS_GPCR_hTXA2: NovaScreen (NVS) G Protein-Coupled Receptor Assay for human Thromboxane A2 Receptor (TXA2) (AID 2283282);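 also: actives reduce bound radioligand signal relative to DMSO baseline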
# Chain of human Thromboxane A2 Receptor (TXA2), TBXA2R (gene 6915) (P21731 whole entry, looked up): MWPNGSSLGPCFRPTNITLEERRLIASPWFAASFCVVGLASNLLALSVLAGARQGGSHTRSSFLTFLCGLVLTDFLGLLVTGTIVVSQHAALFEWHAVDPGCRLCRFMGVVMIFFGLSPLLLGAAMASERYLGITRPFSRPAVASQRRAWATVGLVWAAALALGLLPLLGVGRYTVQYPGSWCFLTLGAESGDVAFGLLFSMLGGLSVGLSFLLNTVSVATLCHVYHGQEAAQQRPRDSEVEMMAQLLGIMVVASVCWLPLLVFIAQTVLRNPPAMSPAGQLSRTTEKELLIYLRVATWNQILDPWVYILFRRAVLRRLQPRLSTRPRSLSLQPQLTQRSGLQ
# How it was run: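 Cell-free radioligand binding with human platelet-derived receptor; 1 h after dosing, filter-based scintillation counting, loss of signal vs DMSO. Primary screen in duplicate at 25 uM.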
# [16] = target: human Opioid Receptor Mu (Opiate Mu), OPRM1 (gene 4988) (UniProt P35372); experiment: NVS_GPCR_hOpiate_mu: NovaScreen (NVS) G Protein-Coupled Receptor Assay for human Opioid Receptor Mu (Opiate Mu) (AID 2283290);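 also: hits lower bound tracer signal versus DMSO meaning displacement of the ligand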
# Chain of human Opioid Receptor Mu (Opiate Mu), OPRM1 (gene 4988) (P35372 whole entry, looked up): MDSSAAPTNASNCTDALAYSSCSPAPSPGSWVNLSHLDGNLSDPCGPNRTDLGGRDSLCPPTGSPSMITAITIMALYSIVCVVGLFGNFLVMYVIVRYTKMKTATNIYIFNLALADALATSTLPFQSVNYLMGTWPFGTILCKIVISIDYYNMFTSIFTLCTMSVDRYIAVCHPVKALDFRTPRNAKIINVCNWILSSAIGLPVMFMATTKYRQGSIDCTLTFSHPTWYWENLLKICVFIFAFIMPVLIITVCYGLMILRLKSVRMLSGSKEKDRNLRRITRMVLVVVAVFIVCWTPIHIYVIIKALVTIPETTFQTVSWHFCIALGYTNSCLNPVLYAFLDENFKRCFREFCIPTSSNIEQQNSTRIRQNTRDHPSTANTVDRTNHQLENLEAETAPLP
# How it was run: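 Radioligand displacement binding on membranes from CHO cells expressing the receptor, 2.5 h after dosing, filter-based scintillation counting; loss of signal vs DMSO baseline. Screened in duplicate at 25 uM, actives then run in concentration series.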
# [17] = target: human Vasopressin 1A Receptor (V1A), AVPR1A (gene 552) (UniProt P37288); experiment: NVS_GPCR_hV1A: NovaScreen (NVS) G Protein-Coupled Receptor Assay for human Vasopressin 1A Receptor (V1A) (AID 2283284)
# Chain of human Vasopressin 1A Receptor (V1A), AVPR1A (gene 552) (P37288 whole entry, looked up): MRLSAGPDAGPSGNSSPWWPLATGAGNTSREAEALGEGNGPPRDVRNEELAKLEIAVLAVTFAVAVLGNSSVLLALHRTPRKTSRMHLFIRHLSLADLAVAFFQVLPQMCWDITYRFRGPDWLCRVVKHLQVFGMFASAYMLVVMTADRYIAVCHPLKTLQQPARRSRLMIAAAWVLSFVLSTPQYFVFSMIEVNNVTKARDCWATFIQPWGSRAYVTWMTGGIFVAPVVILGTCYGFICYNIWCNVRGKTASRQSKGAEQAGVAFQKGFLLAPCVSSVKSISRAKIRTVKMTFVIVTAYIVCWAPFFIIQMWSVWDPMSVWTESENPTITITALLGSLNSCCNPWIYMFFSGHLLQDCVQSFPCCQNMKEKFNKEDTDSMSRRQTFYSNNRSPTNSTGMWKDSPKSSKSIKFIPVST
# How it was run: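 Cell-free radioligand displacement on human platelet preparations, 1.5 h incubation, filter-based scintillation counting. Chemicals first tested in duplicate at 25 uM; actives then run in concentration-response up to 50 uM, loss of signal fitted against DMSO.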
# [18] = target: mouse Cholecystokinin, CCK2 Receptor (CCKB), Cckbr (gene 12426) (UniProt P56481); experiment: NVS_GPCR_mCKKBCentral: NovaScreen (NVS) G Protein-Coupled Receptor Assay for mouse Cholecystokinin, CCK2 Receptor (CCKB) (AID 2283293)
# How it was run: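 Radioligand displacement binding on mouse forebrain membranes, 2 h exposure, filter-based scintillation counting. Primary screen in duplicate at 25 uM; actives (e.g. ≥30% inhibition) retested in concentration-response up to 50 uM; loss of binding signal relative to DMSO.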
smiles,measurement,setting,value
Cn1cnc2c1c(=O)[nH]c(=O)n2C,outcome,[1],inactive
same,outcome,[2],inactive
same,outcome,[3],inactive
C/C=C/C=C/C(=O)O,outcome,[4],inactive
CC(COCC(C)OC(=O)c1ccccc1)OC(=O)c1ccccc1 (configuration not stated),outcome,[5],inactive
same,outcome,[6],inactive
CCN(CC)CCOc1ccc(C(=C(Cl)c2ccccc2)c2ccccc2)cc1,AC50,[7],9.71 µM (active)
same,outcome,[4],inactive
same,AC50,[1],9.7 µM (active)
same,AC50,[8],28.9 µM (active) and 7.41 µM (active) and 31.3 µM (active)
same,AC50,[9],21.4 µM (active)
same,AC50,[10],4.76 µM (active)
same,AC50,[6],21 µM (active) and 5.8 µM (active) and 15.9 µM (active)
same,AC50,[11],7.75 µM (active)
same,outcome,[12],inactive
same,AC50,[13],21 µM (active)
same,AC50,[14],21 µM (active)
same,AC50,[3],21 µM (active)
CCCCCCCCCCCCCCOS(=O)(=O)O,AC50,[7],46.3 µM (active)
same,AC50,[1],8.07 µM (active)
same,AC50,[5],10.3 µM (active)
same,AC50,[15],7.59 µM (active)
same,AC50,[8],16.3 µM (active)
same,AC50,[16],8.03 µM (active)
same,AC50,[3],20.9 µM (active)
CS(=O)(=O)c1ccc([C@@H](C[C@H]2CCC(=O)C2)C(=O)Nc2cnccn2)cc1Cl,outcome,[5],inactive
CCc1cc(C2=C(C(=O)O)N(c3ccccc3C(F)(F)F)S(=O)(=O)c3ccccc32)cc2c1OCO2,AC50,[7],25 µM (active)
same,AC50,[15],3.08 µM (active)
same,AC50,[9],16.6 µM (active)
same,AC50,[10],4.11 µM (active)
Oc1ccc(O)cc1,outcome,[7],inactive
same,outcome,[17],inactive
same,AC50,[16],15.3 µM (active)
Nc1nc(=S)c2[nH]cnc2[nH]1,AC50,[7],44.4 µM (active)
same,outcome,[2],inactive
same,outcome,[16],inactive
CCC(C)N(C)C(=O)c1cc2ccccc2c(-c2ccccc2Cl)n1 (configuration not stated),AC50,[7],15.9 µM (active)
same,AC50,[15],1 µM (active)
same,outcome,[17],inactive
same,AC50,[9],10.8 µM (active)
same,AC50,[10],7.29 µM (active)
same,AC50,[18],2.61 µM (active)
